Compounds without any hit were thinned out: in the full panel of roughly 83,000, 20% have a hit.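 A percent growth of 40 corresponds to 60% growth inhibition; 0 means no net growth; -100 means all cells died. Active threshold: below 10.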 Values without a mark were called inactive. The source made the active and inactive calls.
Columns and labels:
Assay in all cases: NCI-60 one-dose screen, 48 h (100 = growth as untreated, 0 = no growth, -100 = all killed)
Settings in all cases: 10 µM unless noted
T-47D breast = system: T-47D breast
BT-549 breast = system: BT-549 breast
MDA-MB-435 melanoma = system: MDA-MB-435 melanoma
SW-620 colon = system: SW-620 colon
MCF7 breast = system: MCF7 breast
HCT-116 colon = system: HCT-116 colon
HCC-2998 colon = system: HCC-2998 colon
KM12 colon = system: KM12 colon

SMILES	growth (T-47D breast)	growth (BT-549 breast)	growth (MDA-MB-435 melanoma)	growth (SW-620 colon)	growth (MCF7 breast)	growth (HCT-116 colon)	growth (HCC-2998 colon)	growth (KM12 colon)
N#Cc1ccc(OCc2nc(N)nc(N)c2-c2ccc(Cl)c(Cl)c2)cc1	82.2%	34.2%	15.9%	21.8%	15.2%	11.9%	40.4%	43.2%
N=c1c2c(=O)n3c(nc2nc2sc4ccc(Cl)cc4n12)-c1ccccc1Sc1ccccc1-3	1.99% (active)	1.57% (active)	0.844% (active)	26.1%	6.98% (active)	7.35% (active)	6.95% (active)	22.6%
Cc1c(Cc2ccccc2)c(=O)oc2c(C)c(OCC(=O)n3nc(C#N)cc3N)ccc12	81.9%	90.3%	102%	101%	89.7%	95.3%	104%	98.7%
COc1cccc(Cn2cc3c(c2)-c2oncc2CC3)c1	65.2%	66%	-47% (active)	26.4%	18.4%	8.74% (active)	-32.4% (active)	5.03% (active)
COc1ccc(Cn2cc3c(c2-c2ccc(O)cc2)CCc2cnoc2-3)cc1	50%	44.4%	-39.4% (active)	22.5%	14.7%	11.1%	-21.1% (active)	11.8%
CCCCCCCCCCCCCCCCC(=O)O.CCCCCCCCCCCCCCCCCC(=O)O.CCCCCCCCCCCCCCCCCC(=O)O.CCCCCCCCCCCCCCCCCC(=O)O.CCCCCCCCCCCCCCCCCC(=O)O.CO[CH-]OC12COC1CC(O)C1(C)C(O)C(OC(C)O)C3=C(C)C(OC(=O)C(O)C([NH-])c4ccccc4)CC(O)(C(OC(=O)c4ccccc4)C21)C3(C)C.[Cu+].[Zn].[Zn].[Zn].[Zn].[Zn] (centres undefined)	45.9%	46.2%	10.9%	44.7%	22.1%	13.3%	21.6%	19.9%
O=C(O)CC1Cc2ccccc2C1C(=O)O (centres undefined)	101%	89.7%	108%	98.4%	105%	93.5%	104%	96.7%
COc1ccccc1Nc1nnc(COc2ccc(CNC(=O)CCCC/C=C/C(C)C)cc2OC)o1	76.1%	85.6%	103%	105%	87.1%	86.8%	105%	95.5%
C[C@@H](c1ccc2c(c1)[nH]c1ccc(Cl)cc12)c1nc2ccc(Cl)cc2[nH]1	19.1%	68.2%	106%	98.7%	13.8%	79.7%	92%	81.9%
O=c1oc2ccc3ccccc3c2cc1-c1ccnc2[nH]c(=S)[nH]c(=O)c12	103%	101%	106%	105%	96.8%	93.9%	101%	101%
COc1ccc(-n2nnnc2-c2cn[nH]c2C(F)(F)F)cc1	77.8%	85.5%	98.1%	94.6%	111%	97%	78.9%	101%
COc1ccc(C(=O)CN2C(=O)NC(c3ccccc3)(c3ccccc3)C2=O)cc1	95.2%	105%	104%	96.8%	102%	106%	106%	109%
O=C(/C=C/c1cccc(O)c1)c1cccc(-n2cc(-c3ccc(Cl)cc3)[nH]c2=O)c1	-0.126% (active)	-42.5% (active)	-9.55% (active)	-75.4% (active)	-8.69% (active)	-85.2% (active)	-64.4% (active)	-73.3% (active)
CCN(CC)CCOC(=O)c1cccnc1	96.6%	105%	96.3%	103%	95.1%	98.1%		103%
Nc1nc2c(c3cnccc13)C(c1ccc(Cl)c(Cl)c1)Cc1cnccc1-2 (centres undefined)	16.9%	-39.1% (active)	-53% (active)	3.85% (active)	0.513% (active)	-37.8% (active)	-75.7% (active)	-34.8% (active)

Source: PubChem BioAssay (NCI)
